Experimental data: PubChem BioAssay AID1903 (Southern Research Specialized Biocontainment Screening …, 2009)
Hit rate of the full screen: of about 310,000 compounds, about 1,200 (0.39%) were called active. A selection follows. Results with a measured potency or affinity are listed apart. Unmarked numbers belong to inactive results. How the calls were made is not given here.

target: Large T antigen (Simian virus 40) (UniProt P03070); assay: TAg ATPase/helicase activity blockers – biochemical (AID 1903); details: SV40 large T antigen ATPase/helicase inhibition assay; at 20 µM; hits give high values
Sequence (P03070 whole entry, looked up): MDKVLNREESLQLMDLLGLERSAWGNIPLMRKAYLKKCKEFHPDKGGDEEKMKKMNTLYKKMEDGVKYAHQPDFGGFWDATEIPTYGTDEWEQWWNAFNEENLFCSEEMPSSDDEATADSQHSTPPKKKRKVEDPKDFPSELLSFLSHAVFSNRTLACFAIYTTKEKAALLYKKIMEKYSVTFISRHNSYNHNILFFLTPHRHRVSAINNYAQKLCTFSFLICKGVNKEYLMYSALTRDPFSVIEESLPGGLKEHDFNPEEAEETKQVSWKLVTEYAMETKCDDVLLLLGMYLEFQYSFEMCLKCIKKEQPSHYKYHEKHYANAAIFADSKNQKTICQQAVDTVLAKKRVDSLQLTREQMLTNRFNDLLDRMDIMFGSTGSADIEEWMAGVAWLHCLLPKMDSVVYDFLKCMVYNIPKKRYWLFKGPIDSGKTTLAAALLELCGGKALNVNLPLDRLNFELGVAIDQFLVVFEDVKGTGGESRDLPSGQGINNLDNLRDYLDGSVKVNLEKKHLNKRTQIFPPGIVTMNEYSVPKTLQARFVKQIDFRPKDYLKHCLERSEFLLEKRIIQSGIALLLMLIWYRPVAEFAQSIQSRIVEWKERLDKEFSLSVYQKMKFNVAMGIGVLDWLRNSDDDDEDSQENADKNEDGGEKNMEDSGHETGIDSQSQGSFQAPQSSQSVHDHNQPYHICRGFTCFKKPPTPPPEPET

Going from `Cc1c(C(=O)N2CCOCC2)c(S(=O)(=O)Nc2ccc(OC(F)(F)F)cc2)c(C)n1C` to `O=C(c1nnsc1S(=O)(=O)c1ccc(Cl)cc1)N1CCOCC1`, the inhibition rises from 4.66% to 4.81%.

First: CC(=O)c1c(C)[nH]c(C(=O)OC2CCCCC2=O)c1C (stereo not drawn)
Second: CCOC(=O)c1[nH]c(C)c(C(=O)N2CCN(c3ccc(F)cc3)CC2)c1C
The inhibition of the first is lower: 6.27% for the first, 27.5% for the second.

Going from `Cc1ccsc1C=Nc1c(C)n(C)n(-c2ccccc2)c1=O` to `Cc1c(NC(=O)C(C)OC(=O)COc2ccccc2)c(=O)n(-c2ccccc2)n1C` (stereo not drawn), the inhibition rises from 4.72% to 10.4%.

Compared with `COCCNC(=O)C(c1ccco1)N(C(=O)Cn1nnc2ccccc21)c1ccccc1C` (stereo not drawn), `COC(=O)Cc1nnc(SCC(=O)Nc2ccccc2)c2ccccc12` is higher in inhibition: 2.93% for the first, 11.3% for the second.

Going from `Cc1ccc(CN2CC(C(=O)N(C)CC(=O)Nc3cccc(F)c3)CC2=O)cc1` (stereo not drawn) to `Cc1ccc(C)c(NC(=O)CN(C)C(=O)c2cc3ccccc3o2)c1`, the inhibition falls from 25.6% to 13.7%.

Going from `CC(CC(=O)N(C)c1c(N)n(Cc2ccccc2)c(=O)[nH]c1=O)c1ccccc1` (stereo not drawn) to `CCOCCn1c(SCc2ccccc2)nc2c1c(=O)[nH]c(=O)n2C`, the inhibition rises from 12.7% to 16.9%.

First: COc1ccccc1CNc1nc(S(=O)(=O)c2ccccc2)c(Cl)s1
Second: CC(/C=C1\SC(=S)N(NS(=O)(=O)c2ccccc2)C1=O)=C\c1ccccc1
The inhibition of the first is lower: 21.1% for the first, 28.2% for the second.

First: O=C(NC1CCCCC1)C(c1ccco1)N(CCc1ccccc1)C(=O)C(F)(F)F (stereo not drawn)
Second: O=C(COc1ccc(Cl)cc1)NCc1nnc(SCC(=O)NC2CCCC2)o1
The inhibition of the first is lower: 9.43% for the first, 14.1% for the second.

First: COC(=O)c1cccc(NC(=O)c2cnn(C)c2)c1
Second: O=C(Nc1ccccc1)Nc1snnc1C(=O)Nc1cccc(O)c1
The inhibition of the first is lower: 3.5% for the first, 10.9% for the second.

Compared with `C(=N\Nc1nc(Nc2ccccc2)nc(N2CCOCC2)n1)/c1c[nH]c2ccccc12`, `CN(C)c1nc(N/N=C/c2c[nH]c3ccccc23)nc(N2CCOCC2)n1` is higher in inhibition: 5.43% for the first, 27.1% for the second.

Compared with `Oc1cc(Br)ccc1C=Nc1ccc(N2CCCCC2)cc1`, `Cc1cc(Br)cc(C=Nc2ccc(N3CCOCC3)cc2)c1O` is higher in inhibition: 10.6% for the first, 19.2% for the second.

First: Oc1c(Br)cc(Cl)cc1C=Nc1ccc(N2CCOCC2)cc1
Second: Oc1c(Cl)cc(Cl)cc1C=Nc1ccc(N2CCOCC2)cc1
The inhibition of the first is higher: 17.2% for the first, 15.7% for the second.

Compared with `O=C1[C@H]2[C@@H](c3ccc(Cl)cc3)N3C(=O)N(c4cccc(Cl)c4)C(=O)[C@@]3(Cc3ccccc3)[C@H]2C(=O)N1C1CCCCC1`, `COc1ccc(NC(=O)CN(C)C(=O)c2cccc(S(=O)(=O)N3CCN(Cc4ccccc4)CC3)c2)cc1` is higher in inhibition: 6.67% for the first, 8.39% for the second.

Going from `Cc1ccc(S(=O)(=O)N2CCN(S(=O)(=O)c3ccc4c(c3)OCCO4)CC2)cc1` to `CN1CCN(c2ccc(S(=O)(=O)N3CCCCC3)cc2[N+](=O)[O-])CC1`, the inhibition rises from 2.43% to 23.6%.

First: O=C(C1CCN(C2CC(=O)N(c3ccc(F)cc3)C2=O)CC1)N1CCOCC1 (stereo not drawn)
Second: O=C1CC(N2CCN(c3ccc(F)cc3)CC2)C(=O)N1Cc1cccs1 (stereo not drawn)
The inhibition of the first is lower: 6.36% for the first, 7.54% for the second.

Going from `COc1ccccc1N1CCN(C(CNS(C)(=O)=O)c2cccnc2)CC1` (stereo not drawn) to `COc1ccc2cc(C(=O)N3CCN(c4ccccc4OC)CC3)[nH]c2c1`, the inhibition falls from 10% to 2.37%.

Going from `C/C(CC(=O)Nc1ccc2c(c1)OCCO2)=N\NC(=O)COc1cccc(C)c1` to `O=C(CSc1ccc(-c2nc3ccccc3[nH]2)cn1)Nc1ccc2c(c1)OCCO2`, the inhibition falls from 6.15% to 3.79%.

Going from `O=C(COC(=O)[C@@H]1CCCN1S(=O)(=O)c1ccc(Cl)cc1)NC1CCS(=O)(=O)C1` (stereo partly drawn) to `O=C(NC1CCS(=O)(=O)C1)Oc1ccc(Cl)cc1` (stereo not drawn), the inhibition rises from 1.86% to 9.05%.

Going from `CCOc1ccc(/C=N/NS(=O)(=O)c2ccc(C)cc2)cc1OC` to `CCOc1ccc(Br)cc1S(=O)(=O)Nc1ccc(C(=O)Nc2ccccc2OC)cc1`, the inhibition falls from 12.6% to 11.7%.

First: Cc1ccc(C2C3=C(CCCC3=O)Nc3[nH]c(=S)[nH]c(=O)c32)cc1 (stereo not drawn)
Second: COC(=O)C1=C(C)Nc2[nH]c(=S)[nH]c(=O)c2C1c1ccc(O)cc1 (stereo not drawn)
The inhibition of the first is lower: 23.7% for the first, 26.6% for the second.

Compared with `COC1Cc2ccccc2N(C(N)=O)c2ccccc21` (stereo not drawn), `O=[N+]([O-])c1ccccc1-c1cc(-c2ccccc2O)n[nH]1` is lower in inhibition: 11.8% for the first, 5.15% for the second.

Compared with `NS(=O)(=O)c1ccc(CCNC(=O)CSc2nc3ccccc3c3nc(CCN4CCCCC4)nn23)cc1`, `O=[N+]([O-])c1cc(S(=O)(=O)Nc2ccccc2)ccc1N1CCN(c2ccc(O)cc2)CC1` is higher in inhibition: 1.71% for the first, 17.3% for the second.

Compared with `COc1ccc(C2=CC3=C(Br)C(=O)C(C)(OC(=O)c4cccs4)C(=O)C3=CO2)cc1` (stereo not drawn), `COc1ccc(C2=CC3=C(Br)C(=O)C(C)(OC(=O)c4ccco4)C(=O)C3=CO2)cc1` (stereo not drawn) is lower in inhibition: 52.5% for the first, 50.8% for the second.

First: COc1ccc2oc(C)c(C(=O)NN)c2c1
Second: COc1cc2c(cc1NC(=O)CSc1ccc(Cl)cc1)oc1ccccc12
The inhibition of the first is higher: 28.3% for the first, 20.1% for the second.

First: O=C(NC1CCS(=O)(=O)C1)Oc1ccccc1 (stereo not drawn)
Second: CCOC(=O)c1nc(-c2ccccc2)sc1C(C)=O
The inhibition of the first is lower: 6.71% for the first, 13.2% for the second.

First: O=[N+]([O-])c1ccccc1-c1cc(-c2cc(Cl)ccc2O)n[nH]1
Second: O=C(NC(=S)Nc1ccccc1[N+](=O)[O-])c1cncc(Br)c1
The inhibition of the first is higher: 19% for the first, 7.4% for the second.

First: O=C(OCC(=O)N1CCN(c2ccccc2)CC1)c1cccs1
Second: O=C(Nc1ccccc1N1CCN(C(=O)c2ccc(Cl)cc2)CC1)c1cccnc1
The inhibition of the first is higher: 3.9% for the first, -3.62% for the second.

Compared with `CCN(c1ccc(NC(=O)COC(=O)c2ccc(C)s2)cc1)C(C)C`, `COc1ccc(C(CC(=O)NCc2ccccc2)C(C)C)cc1` (stereo not drawn) is lower in inhibition: 29.8% for the first, 6.33% for the second.

Going from `CCOC(=O)c1c(N)sc(N)c1C(=O)OCC` to `CCOC(=O)c1c(C)[nH]sc1=S`, the inhibition falls from 36.6% to 15%.

First: O=[N+]([O-])c1ccc2c(c1Nc1ccccc1Cl)=NC1(CCCCC1)N=2
Second: O=C(Nc1ccccc1)c1ccc(NCC2CCCO2)c([N+](=O)[O-])c1 (stereo not drawn)
The inhibition of the first is lower: 14.5% for the first, 16.3% for the second.

First: CCN(CC)C(=O)C(=O)c1cccn1-c1ccc(C#N)cc1
Second: O=C(O)/C=C/C(=O)Nc1ccc(-n2nccc2C(F)(F)F)cc1
The inhibition of the first is lower: 12.2% for the first, 22.7% for the second.

Compared with `CC(NC(=O)Nc1ccccc1O)(C(F)(F)F)C(F)(F)F`, `COc1ccc(NC(=O)NC(C)(C(F)(F)F)C(F)(F)F)cc1` is lower in inhibition: 10.1% for the first, 1.34% for the second.

Compared with `Cc1noc(C)c1CS(=O)(=O)c1ccc([N+](=O)[O-])cc1`, `Cc1nnsc1C(=O)Nc1ccc(Cl)cc1` is lower in inhibition: 4.7% for the first, 3.36% for the second.

First: CC/C(=N\Nc1nncc2ccccc12)c1ccc(F)cc1
Second: Cc1ccc(C(=O)CSc2nnc(-c3cccnc3)n2N)cc1
The inhibition of the first is lower: 0.15% for the first, 13.6% for the second.

Compared with `O=C(c1ccncc1)c1ccc(N2CCN(C3CC(=O)N(Cc4cccs4)C3=O)CC2)cc1` (stereo not drawn), `CC(=O)c1ccc(N2CCN(c3ccc(C(N)=O)cc3[N+](=O)[O-])CC2)cc1` is higher in inhibition: 4.51% for the first, 12.7% for the second.

First: O=C(COC(=O)CCC(NC(=O)OCc1ccccc1)C(=O)OCC(=O)Nc1ccccc1)Nc1ccccc1 (stereo not drawn)
Second: COc1ccc(/C=N/NC(=O)c2ccccc2OC)cc1COc1ccccc1[N+](=O)[O-]
The inhibition of the first is higher: 9.57% for the first, 1.66% for the second.

Going from `O=C(NN1C(=O)/C(=C/c2cccc(O)c2)SC1=S)c1ccccc1O` to `O=C(NN1C(=O)/C(=C/c2ccc(O)cc2)SC1=S)c1ccccc1O`, the inhibition rises from 0.53% to 38%.

Compared with `O=C1/C(=C\c2ccc(Br)cc2)SC(=S)N1NS(=O)(=O)c1ccccc1`, `O=c1c2ccccc2[nH]c2ccccc12` is higher in inhibition: 5.34% for the first, 7.79% for the second.

Compared with `CCCC1NC(=S)N(C2CCCCC2)C1=O` (stereo not drawn), `O=[N+]([O-])c1ccc(N2CCCCC2)cn1` is higher in inhibition: 1.78% for the first, 4.49% for the second.

First: Cc1ccc(-c2cc3c(n2-c2ccc(C(=O)O)cc2)CCCC3=O)cc1
Second: Cc1ccc(-n2c(C)cc3c2CCCC3=O)cc1
The inhibition of the first is lower: 11% for the first, 17.7% for the second.

First: CCC(C)(C)n1nnnc1C(c1ccccc1F)N1CCC(C(N)=O)CC1 (stereo not drawn)
Second: COc1ccc(NC(=O)Cn2c3ccccc3c3nc4n(c(=O)c32)CCS4)cc1OC
The inhibition of the first is lower: 8.52% for the first, 10.1% for the second.

First: Cc1ccc2[nH]c3ccccc3c(=O)c2c1
Second: CCCn1c(SCC(=O)NCc2ccc(C)cc2)n[nH]c1=O
The inhibition of the first is lower: 4.82% for the first, 7.77% for the second.

Compared with `Cc1ccc(C)c(OC(=O)c2cccnc2Cl)c1C`, `CSc1ncccc1C(=O)Nc1nc(C(C)(C)C)cs1` is lower in inhibition: 25.3% for the first, 8.58% for the second.

Going from `CCOC(=O)C1C(c2ccccc2)C(C(=O)OCC)S(=O)(=O)C(CCN(CC)CC)S1(=O)=O` (stereo not drawn) to `CCCCN(CCCC)CCNC(=O)Cc1nc2c(c(=O)[nH]c(=O)n2C)n1C`, the inhibition falls from 4.87% to 3.54%.

First: O=C(c1cc(-c2ccc(Cl)cc2)on1)N1CCOCC1
Second: O=[N+]([O-])c1ccc(N2CCOCC2)cn1
The inhibition of the first is lower: 7.19% for the first, 20.2% for the second.

Compared with `Clc1cccc(NCc2nnc(SCc3ccc(Cl)cc3Cl)o2)c1`, `CC(NC(=O)Nc1ccc(F)cc1F)c1ccc2c(c1)OCO2` (stereo not drawn) is higher in inhibition: 0.46% for the first, 16.7% for the second.

`COc1ccc(N2CCN(c3ccc(C(N)=O)cc3[N+](=O)[O-])CC2)cc1` showed an inhibition of 20.4%.
